# From the supplement of paper PMC8728848
# Shown is part of a subset that was picked to be rich in the strongest signals.
# Assays:
# Assay in all cases: glycan array binding signal (z-score within array); higher = stronger binding
# Details in all cases: glycan notation: IUPAC condensed, linker removed
# [1] = test system: Gal(b1-3)GlcNAc(b1-3)Gal(b1-4)Glc
# Method in brief: (§1)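 Glycan array data came from 3228 arrays in the Consortium for Functional Glycomics database, and only arrays with an available protein sequence were kept. Glycan names were put into IUPAC-condensed notation, and columns mapping to the same glycan were averaged. The binding signal is a within-array Z-score, averaged across arrays of one protein sequence run at different concentrations or buffers and across linkers. A negative Z-score can be read as non-binding.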
# [2] = test system: Gal(b1-3)[Fuc(a1-4)]GlcNAc(b1-2)Man(a1-3)[Gal(b1-3)[Fuc(a1-4)]GlcNAc(b1-2)Man(a1-6)]Man(b1-4)GlcNAc(b1-4)GlcNAc
# Method in brief: as §1
# [3] = test system: Gal(b1-3)[Fuc(a1-4)]GlcNAc(b1-2)Man(a1-3)[Gal(b1-3)[Fuc(a1-4)]GlcNAc(b1-2)Man(a1-6)]Man(b1-4)GlcNAc(b1-4)[Fuc(a1-6)]GlcNAc
# Method in brief: as §1
# [4] = test system: Gal(b1-4)GalNAc(b1-3)[Fuc(a1-2)]Gal(b1-4)GlcNAc
# Method in brief: as §1
# [5] = test system: Gal(b1-3)[Fuc(a1-4)]GlcNAc(b1-3)Gal(b1-3)[Fuc(a1-4)]GlcNAc
# Method in brief: as §1
# [6] = test system: Gal(b1-3)[Fuc(a1-4)]GlcNAc(b1-6)GalNAc
# Method in brief: as §1
# [7] = test system: Gal(b1-4)Gal
# Method in brief: as §1
# [8] = test system: Gal(b1-4)Glc6S
# Method in brief: as §1
# [9] = test system: Gal(b1-3)[Fuc(a1-4)]GlcNAc(b1-3)Gal(b1-4)GlcNAc
# Method in brief: as §1
# [10] = test system: Gal(b1-3)GlcNAc(b1-3)Gal(b1-4)GlcNAc(b1-2)[Gal(b1-3)GlcNAc(b1-3)Gal(b1-4)GlcNAc(b1-6)]Man(a1-6)[Gal(b1-3)GlcNAc(b1-3)Gal(b1-4)GlcNAc(b1-2)Man(a1-3)]Man(b1-4)GlcNAc(b1-4)[Fuc(a1-6)]GlcNAc
# Method in brief: as §1
# [11] = test system: Gal(b1-3)GlcNAc(b1-3)Gal(b1-4)GlcNAc(b1-3)Gal(b1-4)GlcNAc(b1-2)[Gal(b1-3)GlcNAc(b1-3)Gal(b1-4)GlcNAc(b1-3)Gal(b1-4)GlcNAc(b1-6)]Man(a1-6)[Gal(b1-3)GlcNAc(b1-3)Gal(b1-4)GlcNAc(b1-3)Gal(b1-4)GlcNAc(b1-2)Man(a1-3)]Man(b1-4)GlcNAc(b1-4)[Fuc(a1-6)]GlcNAc
# Method in brief: as §1
# [12] = test system: Gal(b1-3)GlcNAc(b1-6)Gal(b1-4)GlcNAc
# Method in brief: as §1
# [13] = test system: Gal(b1-3)GlcNAc6S
# Method in brief: as §1
# [14] = test system: Gal(b1-3)[Fuc(a1-4)]GlcNAc(b1-3)Gal(b1-4)[Fuc(a1-3)]GlcNAc
# Method in brief: as §1
# [15] = test system: Gal(b1-3)GlcNAc(b1-2)Man(a1-3)[GlcNAc(b1-4)][Gal(b1-3)GlcNAc(b1-2)Man(a1-6)]Man(b1-4)GlcNAc(b1-4)GlcNAc
# Method in brief: as §1
# [16] = test system: Gal(b1-3)GlcNAc(b1-3)Gal(b1-4)GlcNAc(b1-6)[Gal(b1-3)GlcNAc(b1-3)]Gal(b1-4)Glc
# Method in brief: as §1
# [17] = test system: Gal(b1-3)GlcNAc(b1-6)GalNAc
# Method in brief: as §1
# [18] = test system: Gal(b1-3)GlcNAc(b1-2)Man
# Method in brief: as §1
# [19] = test system: Gal(b1-3)[Fuc(a1-4)]GlcNAc
# Method in brief: as §1
# [20] = test system: Gal(b1-3)[Neu5Ac(a2-6)]GalNAc
# Method in brief: as §1
substance,measurement,setting,value
"BambL (Burhholderia ambifaria), Q0B4G1",glycan array binding signal (z-score),[1],-0.312
same,glycan array binding signal (z-score),[2],-0.317
same,glycan array binding signal (z-score),[3],-0.066
same,glycan array binding signal (z-score),[4],-0.283
"SiiE (Salmonella typhimurium), A0A0H3NVH0",glycan array binding signal (z-score),[5],-0.613
AgI/II Vhelical-GFP (Streptococcus mutans),glycan array binding signal (z-score),[6],1.08
same,glycan array binding signal (z-score),[7],2.56
same,glycan array binding signal (z-score),[8],-0.148
"Wza (Escherichia coli), P0A930",glycan array binding signal (z-score),[1],-0.658
same,glycan array binding signal (z-score),[9],1.14
same,glycan array binding signal (z-score),[6],2.92
AgI/IIC123-GFP (Streptococcus mutans),glycan array binding signal (z-score),[10],5.61
same,glycan array binding signal (z-score),[11],-0.036
same,glycan array binding signal (z-score),[12],0.823
same,glycan array binding signal (z-score),[13],-0.244
"SpGH101 (Streptococcus pneumoniae), Q8DR60",glycan array binding signal (z-score),[2],1.28
same,glycan array binding signal (z-score),[3],0.539
same,glycan array binding signal (z-score),[14],-0.146
LcI (Legionella pneumophila),glycan array binding signal (z-score),[15],0.389
same,glycan array binding signal (z-score),[16],-0.388
same,glycan array binding signal (z-score),[12],-0.157
same,glycan array binding signal (z-score),[17],3.69
Epa22,glycan array binding signal (z-score),[18],-0.018
same,glycan array binding signal (z-score),[19],-0.223
same,glycan array binding signal (z-score),[20],3.02
same,glycan array binding signal (z-score),[8],-0.061
Actinohivin (Actinomycete K97),glycan array binding signal (z-score),[3],2.06
